SIRT5 inh – blocks human SIRT5 desuccinylation of peptide; inhibition, % at 15 µM; Purified SirT5, succinyl-peptide AMC, trypsin-coupled fluorescence; hit rate 1.1% among 330,000; Q9NXA8; in the data active means inhibition above about 15%
Target sequence (Q9NXA8 whole entry, looked up): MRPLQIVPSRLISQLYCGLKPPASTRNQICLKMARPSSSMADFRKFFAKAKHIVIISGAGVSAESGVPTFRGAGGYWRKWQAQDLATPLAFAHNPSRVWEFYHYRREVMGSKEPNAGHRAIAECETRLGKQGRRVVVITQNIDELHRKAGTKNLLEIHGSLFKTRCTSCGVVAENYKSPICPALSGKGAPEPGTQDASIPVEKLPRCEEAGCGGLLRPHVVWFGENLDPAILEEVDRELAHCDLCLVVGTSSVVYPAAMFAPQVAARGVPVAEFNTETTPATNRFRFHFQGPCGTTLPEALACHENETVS
ARNT TACC3 PPI – ARNT/TACC3 interaction disruption | hit rate 0.66% among 390,000 | AID 623870 | AlphaScreen His-ARNT PAS-B/GST-TACC3 binding, luminescence; TACC3 fragment carries E629A point mutation | Q9Y6A5 | inhibition, % at 9.99 µM;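 active means mean inhibition of replicates at least 50% and at least half of replicates each reaching 50%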;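 further: 0% = complete ARNT plus TACC3 wells and 100% = ARNT alone without TACC3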
NSD2 HMT inh – blocks human histone methyltransferase NSD2 | O96028 | NSD2 peptide methylation, AlphaScreen, 120 min | inhibition, % at 12.5 µM | hit rate 0.54% among 310,000 | AID 743445; in the data active means inhibition above about 50%
CASP6 VEID inh – blocks human caspase-6 cleavage activity; P55212; purified caspase-6, Z-VEID-R110 cleavage fluorescence; inhibition, % at 12.5 µM; hit rate 0.53% among 350,000;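 active means mean inhibition across replicates at least about 35%, with every replicate also reaching that limit, limit read from the data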;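 further: 0% = median of neutral control wells and 100% = no fluorescence left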
Target sequence (P55212 24-179 limits assumed): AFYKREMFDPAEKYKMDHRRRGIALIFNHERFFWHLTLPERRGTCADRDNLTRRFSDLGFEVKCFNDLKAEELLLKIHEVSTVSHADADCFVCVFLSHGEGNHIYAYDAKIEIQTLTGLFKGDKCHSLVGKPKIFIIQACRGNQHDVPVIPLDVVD
Target sequence (P55212 194-293 limits assumed): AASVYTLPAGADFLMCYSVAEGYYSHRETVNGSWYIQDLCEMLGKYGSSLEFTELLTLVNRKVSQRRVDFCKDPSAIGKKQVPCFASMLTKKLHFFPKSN
PfHsp90 set2 – reduces growth (ATP signal) of yeast expressing P. falciparum Hsp90. S. cerevisiae expressing PfHsp90, BacTiter-Glo ATP, 48 h; yeast lacking PDR1 and PDR3 efflux regulators. inhibition, % at 9.4 µM. hit rate 0.32% among 310,000. AID 504621;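 active means every replicate shows inhibition above about 80%, whatever the replicate mean, limit read from the data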;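 further: 0% = DMSO neutral controls and 100% = 20 µM radicicol positive controls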
ARNT Alpha ctr – counter-screen for ARNT/TACC3 inhibitors: AlphaScreen artifacts; shares compounds with ARNT TACC3 PPI; His-ARNT PASB-GST AlphaScreen artifact counter-screen, luminescence; AC50, µM (series often up to 68 µM), inactives show at the top dose activity change, negative = signal decrease; hit rate 50% among 1,200;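 active means every separate test run was called active for a drop in luminescence, with AC50 within twice the top valid dose, actives reach about 71 µM in these data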
Numbers without * were called inactive; nt = no result shown; + = active, no number; [ ] = another dose, or the depositor's remark. A selection: hits, their analogues and other compounds. The true share with any hit is near 2.1%.

SMILES	SIRT5 inh	ARNT TACC3 PPI	NSD2 HMT inh	CASP6 VEID inh	PfHsp90 set2	ARNT Alpha ctr
CCOc1ccc(-c2cnc(N)n2C)cc1	-2	54*	7	1	7	-17%
Cc1cc(C(=O)Nc2cccc3c2O[C@H](CN(C)Cc2ccc4c(c2)OCO4)[C@H](C)CN([C@@H](C)CO)C3=O)n(C)n1	-4	1	nt	2	nt	nt
COc1ccccc1NC(=O)C(=N\O)/C(C)=N/O	4	-6	11	39*	21	nt
CN1C(=O)c2cc(NC(=O)c3ccccc3)ccc2OC[C@@H]2O[C@H](CC(=O)NC3CCCC3)CC[C@@H]21	-3	-2	nt	-2	nt	nt
COCC(=O)Nc1ccc2c(c1)[C@H]1C[C@H](CC(=O)NCc3ccc(Cl)cc3)O[C@H](CO)[C@H]1O2	nt	4	nt	nt	nt	nt
CNC[C@H]1Oc2cc(C#Cc3ccc(OC)cc3)ccc2S(=O)(=O)N([C@@H](C)CO)C[C@@H]1C	0	9	nt	-1	nt	nt
O=C(N[C@H]1CC[C@@H](CCn2cc(-c3ccccn3)nn2)O[C@@H]1CO)c1ccccc1	-2	77*	nt	2	nt	41µM*
CCC(COC)Oc1cc(NCc2ccccc2)c2ncn(C(C)C)c2c1 (stereo unspecified)	nt	56*	nt	5	-7	34µM*
O=C(N[C@@H]1CC[C@H](CCn2cc(-c3ccccn3)nn2)O[C@H]1CO)c1ccncc1	0	57*	nt	3	nt	31µM*
O=C(NCCCn1ccnc1)C(=O)NCC1OCCCN1S(=O)(=O)c1ccccc1 (stereo unspecified)	nt	40*	-4	nt	14	-11%
CC(Nc1nc(-c2ccccn2)nnc1-c1ccccc1)c1ccccc1 (stereo unspecified)	nt	nt	nt	nt	nt	2.3µM*
COc1cc2[nH]c(=S)nc(NCc3ccccc3)c2cc1OC	-2	41	5	3	0	nt
CCCCC(=O)NC(c1cccc([N+](=O)[O-])c1)c1ccc2cccnc2c1O (stereo unspecified)	nt	61*	2	-1	115*	8.1µM*
COC(=O)C1(NC(=O)CNC(=O)OCc2ccccc2)CCCC1	-18	+	0	-2	2	-1%
CC(=O)Nc1cccc(Oc2ccc([N+](=O)[O-])cc2Cl)c1	-5	nt	-1	8	5	nt
c1ccc(-c2nnc(Nc3nc(-c4ccccn4)nnc3-c3ccccc3)s2)cc1	nt	nt	nt	nt	nt	4.1µM*
CC(=NNC(=S)Nc1ccccc1)c1ccccn1	7	nt	24	3	nt	nt
O=C(N/N=C/c1cccc2nccnc12)c1ccccc1O	1	59*	nt	0	-9	30µM*
COc1ccc(CN(C)C[C@H]2Oc3ccc(NS(=O)(=O)c4ccccc4)cc3CC(=O)N([C@H](C)CO)C[C@H]2C)cc1	2	0	nt	nt	nt	nt
O=C(O)c1ccc(Br)c(S(=O)(=O)N2CCCC2)c1	-2	60*	-2	-1	nt	10%
C[C@@H]1CN([C@H](C)CO)C(=O)c2cccc(NC(=O)c3nc4ccccc4s3)c2O[C@H]1CN(C)S(=O)(=O)c1ccccc1	3	16	nt	0	nt	nt
CNCc1cn2cc(Cl)ccc2n1	nt	67*	17	nt	9	-8%
Cc1ncc(CO)c(/C=N/NC(=O)c2cc(Br)ccc2O)c1O	1	62*	4	5	-28	47µM*
O=C1c2cccnc2C(=O)N1Cc1ccc(S(=O)(=O)NCc2ccco2)s1	-4	57*	0	1	33	-8%
CC(C)CNS(=O)(=O)c1ccccc1C(=O)N1CCCCC1	nt	-8	-2	nt	-5	nt
SMILES	SIRT5 inh	ARNT TACC3 PPI	NSD2 HMT inh	CASP6 VEID inh	PfHsp90 set2	ARNT Alpha ctr
COc1ccc(NC(=O)Nc2ccc3c(c2)[C@H]2C[C@@H](CC(=O)NCc4ccccn4)O[C@@H](CO)[C@H]2O3)cc1	1	-4	nt	-1	nt	nt
C[C@@H]1CN([C@@H](C)CO)C(=O)c2cc(NC(=O)Nc3cccc4ccccc34)ccc2O[C@@H]1CN(C)C(=O)Nc1ccc(C(F)(F)F)cc1	3	-1	nt	-2	nt	nt
CC1=NN(c2ccc(Br)cc2)C(=O)/C1=C/c1ccc(-c2ccccc2C(=O)O)o1	4	35	11	8	-3	nt
CCCNC(=O)Nc1ccc2c(c1)C(=O)N(C)[C@H]1CC[C@H](CC(=O)Nc3cc(F)ccc3F)O[C@@H]1CO2	1	-12	nt	-3	nt	nt
CC(C)=CCC/C(C)=C/CC/C(C)=C/CC/C(C)=C/CC1=C(C)C(=O)c2ccccc2C1=O	1	1	nt	nt	-21	nt
Oc1c(C(Nc2ccccn2)c2cccnc2)cc(Cl)c2cccnc12 (stereo unspecified)	3	57*	0	-2	103*	15µM*
CCCC(=O)Nc1ccc2c(c1)OC[C@H](C)N(Cc1ccccc1)C[C@@H](C)[C@@H](OC)CN(C)C2=O	37*	-10	nt	-1	nt	nt
O=C(NCc1ccccn1)c1c(-c2ccccc2)sc2ccccc12	nt	59*	nt	-3	-1	-17%
COc1ccc(NC(=O)Nc2ccc3c(c2)CC(=O)N([C@@H](C)CO)C[C@@H](C)[C@H](CN(C)Cc2ccc(Oc4ccccc4)cc2)O3)cc1	-3	58*	nt	0	nt	20µM*
CNC(=O)C[C@H]1CC[C@H]2[C@@H](COc3ccc(NC(=O)c4ccccc4OC)cc3C(=O)N2C)O1	2	1	nt	0	nt	nt
Cn1c(-c2ccc(Cl)cc2)cnc1N	nt	58*	13	nt	18	58µM*
CS(=O)(=O)c1cccc(C(=O)Nc2nnc(C3=COCCO3)o2)c1	0	59*	8	0	nt	-15%
COc1cc(NC(=O)CSc2ccc(-c3ccccn3)nn2)cc(OC)c1	-1	59*	0	-3	nt	11µM*
COc1ccc(CN(C)C[C@@H]2Oc3ccc(NC(=O)Cn4cnnn4)cc3C(=O)N([C@@H](C)CO)C[C@H]2C)cc1	2	54*	nt	0	nt	-4%[42 µM]
CNc1nc(-c2ccccn2)nnc1-c1ccccc1	nt	64*	1	nt	12	3µM*
C[C@@H]1CN([C@H](C)CO)C(=O)Cc2cc(NC(=O)C3CC3)ccc2O[C@@H]1CN(C)Cc1ccc(-c2ccccc2)cc1	10	7	nt	-1	nt	nt
Cc1ccc(NC(=O)CSc2ccc(-c3ccccn3)nn2)cc1F	-2	50*	-3	1	19	-20%
CCCCNC(=O)CCC(=O)N1CCN(C(c2ccccc2)c2ccccc2)CC1	4	49*	-2	-7	12	-8%
Cc1ccc(-c2cnc3c(c2)C(=O)N([C@@H](C)CO)C[C@@H](C)[C@@H](CN(C)Cc2ccccc2C(=O)O)O3)cc1	1	0	nt	-1	nt	nt
